For some assays here: Entries with a potency or affinity are not part of this list. Active and inactive are the calls of the source.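 Rule for the calls, unless noted: active = calcium signal cut by more than 3 SD below the full-agonist control yet still positive, in both repeats and the earlier primary screen; inactive = the rest.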

Test [1] concerns TRPC4 beta (transient receptor potential cation channel C4), mouse. In words: activators of mouse TRPC4 channel, confirmation, cell-based, Fluo4 calcium, HEK293 TRPC4beta/mu-opioid, duplicates, 10 µM (AID 2426;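 active = fluorescence ratio normalized to control raised more than 50% in primary screen plus both repeat runs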). As to conditions: Fluo4 calcium fluorescence, at 10 µM; active compounds read high.
In test [2] the test system is transient receptor potential cation channel C4 beta (TRPC4), mouse. In words: activators of mouse TRPC4 channel, confirmation, cell-based, second round, Fluo4, HEK293 TRPC4beta/mu-opioid, 1 µM (AID 2461;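 active = primary screen active and over 50% activation in each of two duplicate runs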). As to conditions: Fluo4 calcium fluorescence, at 1 µM; active compounds read high.
The subject of test [3] is TRPC4 (transient receptor potential cation channel C4 beta), mouse. In words: positive allosteric modulators of mouse TRPC4, confirmation, cell-based, second round, Fluo-4, HEK293 TRPC4beta/mu-opioid, 1 µM (AID 2554;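 active = primary screen hit whose fluorescence ratio, in both repeats, exceeds the weak agonist control mean by 3 SD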). The note with it: DAMGO EC20, Fluo-4 calcium flux, at 1 µM; active compounds read high.
The test system of test [4] is TRPC4 beta (transient receptor potential cation channel C4), mouse. Description: positive allosteric modulators of mouse TRPC4, confirmation, cell-based, Fluo-4, HEK293 TRPC4beta/mu-opioid (AID 2555;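 active = primary screen hit whose calcium fluorescence ratio, in both repeats, exceeds the weak agonist control mean by 3 SD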). As to conditions: DAMGO EC20, Fluo-4 calcium flux, at 10 µM; active compounds read high.
Test [5] deals with Short transient receptor potential channel 4 (Mus musculus) (UniProt Q9QUQ5). In words: inhibitors of mouse TRPC4 channel, confirmation, cell-based, Fluo4, HEK293 TRPC4beta/mu-opioid (AID 2636). As to conditions: DAMGO, Fluo4 calcium flux, at 10 µM; active compounds read high.
The target is the same in test [6]. Description: inhibitors of mouse TRPC4 channel, confirmation, cell-based, second round, Fluo4, HEK293 TRPC4beta/mu-opioid, 1 µM (AID 2637;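 active = calcium signal ratio cut to more than 3 SD under the fully stimulated control mean yet still positive, in both repeats and the primary screen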;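 for inhibition: percent of integrated ratio relative to wells lacking test compound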). As to conditions: Fluo4 calcium flux, DAMGO, at 1 µM; active compounds read high.
Test [7] has the same target. In words: mouse TRPC4 channel activators, dose response, cell-based, HEK293 TRPC4/mu-opioid, Fluo-4 calcium (AID 434937;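 active = primary screen activator hit with a dose response curve and TRPC4 channel activation at any tested dose; inactive = no activation, no dose response, or not a primary hit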).
Test [8] shares this target. Description: TRPC4 positive allosteric modulators, dose response, cell-based, HEK293 TRPC4/mu-opioid, Fluo-4 calcium, EC20 DAMGO (AID 434941;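 active = earlier screen potentiator hit that boosts the TRPC4 ion channel at some dose, with a dose response; inactive = no potentiation, no dose response, or not a prior hit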;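 note: calcium entry triggered by an EC20 dose of DAMGO at the co-expressed mu-opioid receptor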).
For test [9], the target named is Short transient receptor potential channel 6 (Mus musculus) (UniProt Q61143). In words: inhibition of mouse TRPC6 channel, confirmation, selectivity assay for TRPC4 inhibitor project, cell-based, HEK293, membrane potential dye, duplicate (AID 434948;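 active = active in primary screen and both duplicates, each dropping signal beyond three positive-control SD with fluorescence still positive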). The note with it: HEK293 TRPC6, membrane potential dye fluorescence, at 10 µM, stimulated with maximal-effect acetylcholine; active compounds read high.

Test [10] has the same target. In words: activation of mouse TRPC6 channel, confirmation, selectivity assay for TRPC4 activator project, cell-based, HEK293, membrane potential dye, duplicate (AID 434950;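 active = membrane potential signal rise above negative control mean plus 3 SD in both duplicates, also active in the earlier TRPC4 screen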). The note with it: HEK293 TRPC6, membrane potential fluorescence, at 10 µM; active compounds read high.
Test [11] has the same target. In words: TRPC6 potentiation by TRPC4 potentiator hits, confirmation, selectivity assay for TRPC4 potentiator project, HEK293 cells, membrane potential dye, duplicate (AID 434952;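 active = compound raising the membrane signal above positive-control mean plus 3 SD in both repeats, and a primary screen hit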). The note with it: HEK293 TRPC6, membrane potential dye fluorescence, at 10 µM, maximal acetylcholine added after compound; active compounds read high.
Test [12] deals with Short transient receptor potential channel 4 (Mus musculus) (UniProt Q9QUQ5). Description: calcium flux activators in TRPC4/5HT1a cells, counter-screen for TRPC4 activator project, cell-based, second counter screen, HEK293 TRPC4/5HT1a, Fluo-4 (AID 434977;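 active = calcium signal rise above buffer-control mean plus 5 SD in both duplicates, and also a hit in the primary screen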;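 for activation: plate controls were assay buffer for no effect and maximal serotonin response for full effect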). The note with it: Fluo-4 calcium flux, at 10 µM; active compounds read high.
A short description of test [13]: calcium flux inhibitors in TRPC4/5HT1a cells, confirmation, counter-screen for TRPC4 inhibitor project, cell-based, second counter screen, HEK293 TRPC4/5HT1a, Fluo-4 (AID 434978;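 active = primary screen active whose calcium signal fell more than 3 SD beyond the full-serotonin control mean in both duplicate plates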;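 for outcome: serotonin given first at submaximal then at maximal dose after compound preincubation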). As to conditions: Fluo-4 calcium flux, at 10 µM, serotonin added to trigger calcium flux; active compounds read high.
In test [14] the test system is TRPC4 (mouse), co-expressed with 5HT1a in HEK293. Description: calcium flux potentiators in TRPC4/5HT1a cells, confirmation, counter-screen for TRPC4 potentiator project, cell-based, second counter screen, HEK293 TRPC4/5HT1a, Fluo-4 (AID 434979;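 active = signal rise over 3 SD above mean of control wells given weak agonist, in both repeats and first screen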). As to conditions: Fluo-4 calcium flux, at 10 µM, serotonin added at its EC20 dose; active compounds read high.
A short description of test [15]: calcium flux activation in mu-opioid HEK293 cells, confirmation, counter-screen for TRPC4 activator project, cell-based, HEK293 mu-opioid receptor line (AID 449723;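 active = hit in primary screen, with calcium signal over 5 SD above buffer well mean in both duplicates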;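 note: counter screen cells carry the mu-opioid receptor alone and lack TRPC4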). As to conditions: Fluo-4 calcium fluorescence, at 10 µM; active compounds read high.
A short description of test [16]: calcium flux enhancement in mu-opioid HEK293 cells, confirmation, counter-screen for TRPC4 allosteric potentiator project, cell-based, HEK293 mu-opioid receptor line (AID 449724;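 active = calcium signal rise more than 3 SD above the low-dose agonist control mean, in both duplicate plates and the primary screen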;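 note: HEK293 cells carrying mu-opioid receptor only with no TRPC4 channel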). The note with it: Fluo-4 calcium flux, at 10 µM, compound added before EC20 DAMGO stimulus; active compounds read high.
Test [17] in a line: thallium flux activation in parental CHO cells, counter-screen for KCNQ1 potentiator project (AID 493006;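 active = duplicate-averaged activation above buffer control mean plus 5 SD of those controls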;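 for activation: fluorescence ratio of max minus min over baseline after K+ and Tl+ depolarization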). The note with it: parental CHO-K1 cells, FluxOR thallium flux, at 10 µM; active compounds read high.
In test [18] the target is Potassium voltage-gated channel subfamily KQT member 1 (Homo sapiens) (UniProt P51787). In words: KCNQ1 potassium channel potentiators, confirmation, FluxOR thallium flux, CHO cells, duplicates (AID 493007;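 active = potentiation averaged over duplicate wells exceeding buffer-only control mean by more than 3 SD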;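 for outcome: cells depolarized by a potassium plus thallium sulfate stimulus after compound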;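 for potentiation: 0% = buffer-only wells and 100% = R-L3 activator control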). The note with it: KCNQ1 cell line, FluxOR thallium flux fluorescence, at 10 µM; active compounds read high, % of reference activator effect, buffer zero.
Test [19] concerns the target Potassium voltage-gated channel subfamily KQT member 2 (Rattus norvegicus) (UniProt O88943). In words: rat KCNQ2 channel potentiation, selectivity assay for KCNQ1 potentiator project, KCNQ2-CHO-K1 cells (AID 493009;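 active = mean duplicate potentiation above the buffer control mean plus 5 SD of buffer wells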;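 note: assay conditions were tuned for KCNQ1 rather than KCNQ2 modulators; signal is max minus min fluorescence divided by baseline after thallium stimulus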). As to conditions: FluxOR thallium flux fluorescence, at 10 µM; active compounds read high, scaled: buffer 0, activator control 100.
The target of test [20] is Potassium voltage-gated channel subfamily KQT member 1 (Homo sapiens) (UniProt P51787). Description: KCNQ1 channel current potentiators, confirmation, orthogonal assay for KCNQ1 potentiator project, IonWorks patch clamp, KCNQ1-CHO cells (AID 493184;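 active = current rise at least 3 SD above the untreated control mean in each of two repeat wells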). The note with it: automated patch clamp current, at 10 µM; active compounds read high.

Chain of Short transient receptor potential channel 6 (Mus musculus) (Q61143 whole entry, looked up): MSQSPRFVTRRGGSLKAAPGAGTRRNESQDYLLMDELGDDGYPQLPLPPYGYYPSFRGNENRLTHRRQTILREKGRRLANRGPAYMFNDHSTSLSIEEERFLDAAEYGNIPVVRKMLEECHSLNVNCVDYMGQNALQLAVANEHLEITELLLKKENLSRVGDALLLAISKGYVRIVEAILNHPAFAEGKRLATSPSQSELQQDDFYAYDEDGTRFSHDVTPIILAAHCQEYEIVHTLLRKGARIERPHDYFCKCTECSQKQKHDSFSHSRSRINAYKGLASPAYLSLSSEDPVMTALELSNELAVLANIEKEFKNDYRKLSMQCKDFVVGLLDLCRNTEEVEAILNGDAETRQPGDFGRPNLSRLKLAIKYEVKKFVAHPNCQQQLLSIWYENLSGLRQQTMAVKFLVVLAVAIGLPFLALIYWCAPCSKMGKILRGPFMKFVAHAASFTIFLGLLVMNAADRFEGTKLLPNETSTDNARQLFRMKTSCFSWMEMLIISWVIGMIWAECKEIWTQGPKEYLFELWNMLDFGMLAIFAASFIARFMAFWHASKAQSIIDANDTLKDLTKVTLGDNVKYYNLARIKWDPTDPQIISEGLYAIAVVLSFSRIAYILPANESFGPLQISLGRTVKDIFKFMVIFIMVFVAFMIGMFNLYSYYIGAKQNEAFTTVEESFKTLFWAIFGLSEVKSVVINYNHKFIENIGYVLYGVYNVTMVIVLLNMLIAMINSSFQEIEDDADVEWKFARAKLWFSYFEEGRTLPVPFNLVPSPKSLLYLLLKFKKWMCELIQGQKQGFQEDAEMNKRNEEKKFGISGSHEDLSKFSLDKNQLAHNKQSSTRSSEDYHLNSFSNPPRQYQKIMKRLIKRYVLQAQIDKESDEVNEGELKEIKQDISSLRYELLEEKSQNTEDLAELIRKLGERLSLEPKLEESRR
Chain of Short transient receptor potential channel 4 (Mus musculus) (Q9QUQ5 whole entry, looked up): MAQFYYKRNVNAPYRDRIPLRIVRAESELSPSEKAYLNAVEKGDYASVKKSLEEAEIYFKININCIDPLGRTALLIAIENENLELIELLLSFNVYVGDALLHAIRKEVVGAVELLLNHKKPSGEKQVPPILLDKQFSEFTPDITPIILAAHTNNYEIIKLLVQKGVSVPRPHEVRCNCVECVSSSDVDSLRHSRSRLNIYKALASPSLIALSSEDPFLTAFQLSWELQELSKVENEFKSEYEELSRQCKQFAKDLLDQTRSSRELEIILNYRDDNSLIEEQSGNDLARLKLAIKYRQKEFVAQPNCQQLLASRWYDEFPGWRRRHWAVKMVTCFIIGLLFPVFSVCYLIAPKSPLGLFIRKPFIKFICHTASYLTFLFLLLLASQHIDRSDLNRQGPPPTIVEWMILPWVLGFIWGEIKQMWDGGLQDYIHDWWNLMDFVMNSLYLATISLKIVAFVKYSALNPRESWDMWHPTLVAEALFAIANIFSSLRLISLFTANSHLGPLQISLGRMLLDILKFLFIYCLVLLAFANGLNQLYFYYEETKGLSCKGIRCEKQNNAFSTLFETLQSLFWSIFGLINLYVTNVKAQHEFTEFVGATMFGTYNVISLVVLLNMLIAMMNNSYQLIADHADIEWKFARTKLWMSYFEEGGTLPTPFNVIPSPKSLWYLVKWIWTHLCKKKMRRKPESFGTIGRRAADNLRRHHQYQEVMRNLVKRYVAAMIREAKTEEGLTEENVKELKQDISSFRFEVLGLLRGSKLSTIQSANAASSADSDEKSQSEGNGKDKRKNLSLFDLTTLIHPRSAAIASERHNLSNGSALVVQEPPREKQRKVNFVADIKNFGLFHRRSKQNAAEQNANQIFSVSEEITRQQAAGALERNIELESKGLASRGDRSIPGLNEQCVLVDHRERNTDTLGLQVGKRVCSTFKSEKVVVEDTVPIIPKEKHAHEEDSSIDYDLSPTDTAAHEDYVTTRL
Chain of Potassium voltage-gated channel subfamily KQT member 1 (Homo sapiens) (P51787 whole entry, looked up): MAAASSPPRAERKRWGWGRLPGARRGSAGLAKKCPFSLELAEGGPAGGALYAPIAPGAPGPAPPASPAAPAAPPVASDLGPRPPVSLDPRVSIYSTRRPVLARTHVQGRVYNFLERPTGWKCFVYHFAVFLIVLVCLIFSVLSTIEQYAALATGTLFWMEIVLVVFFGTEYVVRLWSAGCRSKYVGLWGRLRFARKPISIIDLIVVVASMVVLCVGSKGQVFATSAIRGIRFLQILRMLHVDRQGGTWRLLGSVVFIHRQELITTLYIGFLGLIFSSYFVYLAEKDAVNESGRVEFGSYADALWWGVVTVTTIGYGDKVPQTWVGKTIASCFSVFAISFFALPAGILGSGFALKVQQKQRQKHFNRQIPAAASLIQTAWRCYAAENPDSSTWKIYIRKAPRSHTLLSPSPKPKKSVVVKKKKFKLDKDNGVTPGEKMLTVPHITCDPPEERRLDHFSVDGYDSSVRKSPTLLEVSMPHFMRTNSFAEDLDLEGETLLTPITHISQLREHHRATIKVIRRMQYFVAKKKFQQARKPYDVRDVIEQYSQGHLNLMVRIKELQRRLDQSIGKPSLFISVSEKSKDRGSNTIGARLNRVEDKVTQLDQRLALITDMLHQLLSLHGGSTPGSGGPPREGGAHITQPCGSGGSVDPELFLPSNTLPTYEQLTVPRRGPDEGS
Chain of Potassium voltage-gated channel subfamily KQT member 2 (Rattus norvegicus) (O88943 whole entry, looked up): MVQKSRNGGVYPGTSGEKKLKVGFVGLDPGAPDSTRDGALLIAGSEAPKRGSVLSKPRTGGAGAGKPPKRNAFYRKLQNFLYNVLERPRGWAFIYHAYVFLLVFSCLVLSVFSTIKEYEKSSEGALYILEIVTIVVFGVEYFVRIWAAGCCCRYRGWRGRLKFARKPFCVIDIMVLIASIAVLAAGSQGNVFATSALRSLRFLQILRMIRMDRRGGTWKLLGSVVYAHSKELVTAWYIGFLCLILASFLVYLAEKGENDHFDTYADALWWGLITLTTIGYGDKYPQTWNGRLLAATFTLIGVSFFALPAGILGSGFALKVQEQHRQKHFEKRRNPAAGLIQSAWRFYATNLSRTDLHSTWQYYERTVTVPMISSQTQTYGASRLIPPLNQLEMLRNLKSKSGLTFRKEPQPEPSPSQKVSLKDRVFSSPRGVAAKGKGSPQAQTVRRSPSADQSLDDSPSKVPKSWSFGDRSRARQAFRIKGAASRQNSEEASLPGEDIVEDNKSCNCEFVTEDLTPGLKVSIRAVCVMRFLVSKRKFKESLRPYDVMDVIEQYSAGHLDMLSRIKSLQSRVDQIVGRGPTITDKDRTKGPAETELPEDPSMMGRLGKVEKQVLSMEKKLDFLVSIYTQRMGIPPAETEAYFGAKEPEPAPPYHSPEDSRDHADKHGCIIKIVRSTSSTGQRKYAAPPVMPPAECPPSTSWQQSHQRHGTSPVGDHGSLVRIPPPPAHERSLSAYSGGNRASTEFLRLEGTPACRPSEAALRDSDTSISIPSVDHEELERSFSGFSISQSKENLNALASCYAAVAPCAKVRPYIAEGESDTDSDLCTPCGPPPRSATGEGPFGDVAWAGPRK

As to `Cn1c(-c2ccc(F)cc2)cnc1NCc1ccc(F)cc1F`, the outcome in test [1], in [2], in test [3], in test [4], in test [7] and in test [8] was inactive. In addition, the call in [9], in test [10], in [11], in test [12], in test [14] and in test [15] was inactive. In addition, in [16], the outcome was inactive. Further, the inhibition was 88% (active) in test [5], 46% (active) in test [6] and 29.9% (active) in test [13].

With `Oc1ccc(-c2csc(-c3ccccc3)n2)cc1O`, the outcome in [1], in [2], in test [3], in [4], in test [6] and in test [7] was inactive. The outcome in [8], in test [9], in [10], in test [11], in [12] and in [13] was inactive. Further, the result in test [14], in test [15] and in test [16] was inactive. Moreover, the inhibition in test [5] is 80% (active).

In the case of `Cc1cc(CN2CCCC(C(=O)Nc3ccc(-c4nc5ccccc5[nH]4)cc3)C2)n[nH]1` (centres undefined), the outcome in [1], in test [2], in [3], in test [4], in test [7] and in [8] was inactive. Moreover, the outcome in [9], in test [10], in [11], in [12], in [14] and in test [15] was inactive. Besides, in [16], the result was inactive. Also, the values for the inhibition in [5], in test [6] and in [13] were 77% (active), 61% (active) and 37.2% (active), respectively.

For the compound `COCCn1c(SCc2ccc(OC)c(F)c2)nc2ccccc2c1=O`, the outcome in test [1], in test [2], in test [3], in [4], in [6] and in test [7] was inactive. The outcome in test [8], in test [9], in [10], in test [11], in [12] and in test [14] was inactive. Besides, the result in test [15] and in test [16] was inactive. Besides, the inhibition in test [5] was 95% (active); in test [13], 16.1% (active).

In the case of `CN(C)CC(CCC(CN(C)C)C(O)(c1ccccc1)c1ccccc1)C(O)(c1ccccc1)c1ccccc1` (centres undefined), the result in [1], in test [2], in [3], in [4], in [5] and in [6] was inactive. For the same compound, the outcome in [7], in [8], in test [9], in [10], in test [11] and in [12] was inactive. Moreover, the outcome in test [13], in test [14], in test [15], in test [16], in test [17] and in [18] was inactive. In addition, the outcome in test [19] and in test [20] was inactive.

Take `Cc1ccc(-c2nnc(N3CCC(C)CC3)c3ccccc23)cc1C`: the outcome in test [1], in test [2], in test [5], in test [6], in [7] and in test [9] was inactive. Besides, the call in test [10], in test [11], in [12], in test [13], in test [15] and in [16] was inactive. The values for the potentiation in test [3], in test [4] and in [14] were 7% (active), 127% (active) and 60.2% (active), respectively.

With `Cc1ccc(OCC(=O)NNC(=S)NC(=O)c2ccc(Br)o2)c(C)c1`, the result in [1], in test [2], in [3], in [4], in test [6] and in test [7] was inactive. Besides, the result in test [8], in test [9], in test [10], in [11], in test [14] and in test [15] was inactive. For the same compound, the outcome in test [16] and in [20] was inactive. Moreover, the inhibition in [5] was 65% (active); in test [13], 21.6% (active). Moreover, the activation in [12] was 18.1% (active); in [17] it was 198% (active). Moreover, the potentiation in [18] was 106% (active); in test [19] it was 328% (active).

Values taken from PubChem BioAssay.
